Results filed as inconclusive are left out. Activity calls are given as the source filed them. Unless noted, calls follow the shape of the dose curve; as a rule, active = well fitted curve in the direction sought with a large enough effect; inconclusive = small, poorly fitted or top-dose-only effect, or another doubt; inactive = no such curve, though single readings can be large; an effect the other way counts as inactive or inconclusive.
Experiments:
[1] = qHTS for Inhibitors of Cell Surface uPA Generation: Validation Assay (AID 493164);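 also: RAW 264.7 macrophage cells exposed to compound for 18 h; 0% is about no effect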
How it was run: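 ATP-Lite luminescence read-out: ATP remains high when uPA activity-dependent LF translocation into the cytoplasm is blocked. RAW 264.7 cells, 18 h compound exposure at 37 C; 7-point titration, 2.45 nM to 38.3 uM final.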

[2] = target: Galactokinase (Homo sapiens) (UniProt P51570); assay: qHTS Validation Assay for Inhibitors of Human Galactokinase (GALK) (AID 493189); also: 0% is about no effect
How it was run: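 Inhibition was measured as remaining ATP, detected by luciferase luminescence after a 1 h room-temperature reaction. Final conditions: 5 nM GALK, 100 uM galactose, 35 uM ATP, pH 8.0 HEPES buffer.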

[3] = Validation screen for small molecules that induce DNA re-replication in SW480 colon adenocarcinoma cells (AID 504364); also: 0% is about no effect
How it was run: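 Image-based qHTS: compounds were incubated with SW480 cells for 48 hr, nuclei stained with Hoechst, and per-nucleus fluorescence intensity scanned to flag cells with excess DNA content.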

[4] = target: Peptidyl-prolyl cis-trans isomerase NIMA-interacting 1 (Homo sapiens) (UniProt Q13526); assay: qHTS Validation Assay to Find Inhibitors of Pin1 (AID 504536; active = well fitted inhibition curve with a large enough effect in the polarisation, with a control signal flat, not every such curve was filed as active; the % refers to the polarisation;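 also: 0% = full Pin1 enzyme wells and -100% = no-enzyme wells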)
Chain of Peptidyl-prolyl cis-trans isomerase NIMA-interacting 1 (Homo sapiens) (Q13526 whole entry, looked up): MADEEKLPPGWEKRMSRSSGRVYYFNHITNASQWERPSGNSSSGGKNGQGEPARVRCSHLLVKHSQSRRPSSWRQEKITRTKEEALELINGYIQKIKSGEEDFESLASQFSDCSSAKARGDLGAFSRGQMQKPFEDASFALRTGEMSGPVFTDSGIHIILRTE
How it was run: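 Fluorescence polarization competition: compounds (titration) displace HiFluor-488-labeled Pin1-1b peptide from Pin1 (0.3 uM final) in pH 7.5 HEPES buffer with DTT, 10 min at room temperature; %Activity normalized to no-enzyme wells, curves fitted.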

[5] = target: Phosphoglycerate kinase, glycosomal (Trypanosoma brucei brucei) (UniProt P07378); assay: qHTS Validation Assay to Find Inhibitors of Phosphoglycerate Kinase (AID 504547);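 also: control wells lack PGK and mark full inhibition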
Chain of Phosphoglycerate kinase, glycosomal (Trypanosoma brucei brucei) (P07378 whole entry, looked up): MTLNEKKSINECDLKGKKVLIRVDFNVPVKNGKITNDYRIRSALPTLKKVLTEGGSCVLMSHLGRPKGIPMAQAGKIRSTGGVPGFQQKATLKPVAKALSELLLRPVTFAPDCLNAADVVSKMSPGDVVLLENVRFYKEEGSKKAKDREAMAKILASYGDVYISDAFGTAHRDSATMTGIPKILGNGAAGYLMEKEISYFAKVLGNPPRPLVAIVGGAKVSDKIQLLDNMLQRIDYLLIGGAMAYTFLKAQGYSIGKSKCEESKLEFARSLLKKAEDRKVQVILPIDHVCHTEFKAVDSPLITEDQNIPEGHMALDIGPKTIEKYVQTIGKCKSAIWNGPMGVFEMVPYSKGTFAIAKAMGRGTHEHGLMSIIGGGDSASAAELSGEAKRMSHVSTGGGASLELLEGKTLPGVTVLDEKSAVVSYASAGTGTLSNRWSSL
How it was run: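 Compounds are pinned into the substrate/PGK mixture, and GAPDH (100nM final) is added to start the reaction by producing 1,3-BPG. After 60 minutes at room temperature, Kinase-Glo Plus is added and luminescence is measured 10 minutes later.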

[6] = target: phosphoglycerate mutase (Leishmania major) (UniProt Q4Q090); assay: qHTS Validation Assay to Find Inhibitors of Phosphoglycerate Mutase (AID 504548); also: series mostly up to about 58 µM; % is scaled to controls: 0 for no effect and ±100 for the full control effect
How it was run: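 Lm PGAM 1.25nM final; 100 mM TEA pH 7.6, 5 mM MgCl2, 0.01% Tween-20; 45 min RT; Kinase-GloPlus, 10 min; end-point luminescence. Enzyme-free wells as negative controls.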

[7] = Inducers of the Endoplasmic Reticulum Stress Response (ERSR) in human glioma: Validation (AID 504836); also: 0% is about no effect
How it was run: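 Stably transfected U87-MG glioma cells carrying a GRP78-based luciferase sensor; 16 h compound incubation. Luminescence end-point read 10 min after Bright-Glo addition at room temperature.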

[8] = target: Ubiquitin carboxyl-terminal hydrolase 1 (Homo sapiens) (UniProt O94782); assay: Inhibitors of USP1/UAF1: Pilot qHTS (AID 504865);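 also: rhodamine fluorescence freed from ubiquitin-rhodamine substrate followed over time; top concentration of the series differs between compounds; % is scaled to controls: 0 for no effect and ±100 for the full control effect; nearly all actives have a fitted effect of over 35% in size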
How it was run: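 Deubiquitinase activity followed as kinetic rhodamine fluorescence release from 150 nM Ub-Rho. 1 nM USP1/UAF1 with compound, after 15 min room-temperature preincubation, in HEPES pH 7.8 buffer containing TCEP, EDTA, BSA and Tween-20.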

[9] = qHTS for Inhibitors of ATXN expression: Validation of Cytotoxic Assay (AID 588349); also: % is scaled to controls: 0 for no effect and ±100 for the full control effect
How it was run: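 Titrated compounds are added to cultured HEK293 cells, which are then held at 37 degrees C for 72 hr; loss of intracellular ATP, measured with CellTiter Glo, indicates toxicity.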

[10] = qHTS for Inhibitors of ATXN expression: Validation (AID 588378); also: series mostly up to about 57 µM; % is scaled to controls: 0 for no effect and ±100 for the full control effect; nearly all actives have a fitted effect of over 75% in size
How it was run: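 Luciferase luminescence (Bright-Glo) from an ATXN2-FFLuc HEK293 line after 24 h compound exposure at 37 °C, preceded by a CellTiter-Fluor fluorescence viability read. Serial dilutions of a reference ATXN2 inhibitor and a luciferase inhibitor served as controls.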

[11] = target: Voltage-gated inwardly rectifying potassium channel KCNH2 (Homo sapiens) (UniProt Q12809); assay: qHTS Assay for Small Molecule Inhibitors of the Human hERG Channel Activity (AID 588834);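 also: top concentration of the series differs between compounds; % is scaled to controls: 0 for no effect and ±100 for the full control effect; lower thallium flux fluorescence means stronger hERG block; nearly all actives have a fitted effect of over 50% in size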
How it was run: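 hERG block measured as reduced thallium-dye (FluxOR) fluorescence after stimulation buffer addition, read over 2 min. Cells were hERG-BacMam-transduced U2OS exposed to compound ~10 min […]; concentration-response fitted with Hill equation for AC50.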

[12] = target: Glutaminase kidney isoform, mitochondrial (Homo sapiens) (UniProt O94925); assay: qHTS for Inhibitors of Glutaminase (GLS): LOPAC Validation (AID 624146);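 also: glutamate product detected by oxidase and peroxidase coupled Amplex red fluorescence gain; series mostly up to about 46 µM; % is scaled to controls: 0 for no effect and ±100 for the full control effect; nearly all actives have a fitted effect of over 60% in size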
How it was run: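 Coupled fluorescence readout: glutamate oxidase/HRP/Amplex Red detect glutamate formed by hKGA from L-glutamine (1 mM solution added). Buffer 45 mM KH2PO4 pH 8.2, 0.02% Tween-20; reads at t0 and 30 min RT.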

[13] = qHTS of Trypanosoma Brucei Inhibitors: LOPAC Validation (AID 624147); also: 0% is about no effect
How it was run: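 TbPYK + substrate in 50 mM TEA pH 7.2, 100 mM KCl, 10 mM MgCl2, 0.05% BSA, 0.01% Tween-20; cpd pinned; ADP 130 uM final; 45 min RT; Kinase-Glo Plus 10 min; luminescence endpoint.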

[14] = target: Glucagon-like peptide 1 receptor (Homo sapiens) (UniProt P43220); assay: qHTS of GLP-1 Receptor Agonists: LOPAC Validation (AID 624148);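 also: 0% is about no effect; higher luminescence signal means agonism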
Chain of Glucagon-like peptide 1 receptor (Homo sapiens) (P43220 whole entry, looked up): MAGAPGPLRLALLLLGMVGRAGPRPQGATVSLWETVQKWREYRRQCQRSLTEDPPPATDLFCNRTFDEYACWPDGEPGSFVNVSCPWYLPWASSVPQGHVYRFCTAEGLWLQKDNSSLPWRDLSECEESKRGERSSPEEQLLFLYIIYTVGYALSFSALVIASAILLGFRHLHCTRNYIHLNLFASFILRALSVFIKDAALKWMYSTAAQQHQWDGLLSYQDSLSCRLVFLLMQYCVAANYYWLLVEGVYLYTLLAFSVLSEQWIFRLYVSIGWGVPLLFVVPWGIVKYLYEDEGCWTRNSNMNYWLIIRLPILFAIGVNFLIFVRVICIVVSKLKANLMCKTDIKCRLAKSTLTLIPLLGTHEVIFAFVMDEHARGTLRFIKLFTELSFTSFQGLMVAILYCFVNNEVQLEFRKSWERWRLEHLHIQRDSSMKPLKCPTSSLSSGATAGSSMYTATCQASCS
How it was run: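 HEK293 cells stably co-expressing GLP-1R and a cAMP-responsive luciferase reporter, plated 12 hours before compound, then incubated 4-6 hr at 37 deg C. Luminescence read 12 min after detection reagent.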

[15] = qHTS of Nrf2 Activators: LOPAC Validation (AID 624149); also: 0% is about no effect
How it was run: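 Cells (AREc32_Fluc) are plated at 1000 per well in OPTI-MEM containing 5% FBS and left overnight. Compounds are pinned in and incubated 24 hr at 37 deg C, and firefly luciferase is detected with Steady-Glo.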

[16] = HTS Assay for Allosteric Antagonists of the Human D2 Dopamine Receptor: Hit Validation in HTRF (AID 624455);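 also: stable D1 dopamine receptor cell line scored for blocking the D1 response; % is scaled to controls: 0 for no effect and ±100 for the full control effect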
How it was run: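 Inhibition of the D1-mediated response is measured by HTRF in cells that stably express the D1 dopamine receptor. Compounds reaching this step are hits from calcium-flux antagonism testing at EC80 dopamine in inducible Hek293 Trex D2 cells.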

[17] = target: Arylsulfatase A (Homo sapiens) (UniProt P15289); assay: qHTS screen for enhancers of Arylsulfatase A (ASA1): LOPAC Validation Assay (AID 720538); also: 0% is about no effect
How it was run: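 Enhancer assay in patient-derived MLD fibroblasts carrying ASA-I179S: 48 h compound exposure at 37 C, then 14 h room-temperature pNCS turnover (0.5 mM final) in lysis buffer. Read by fluorescence at 525/598 nm after NaOH stop.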

[18] = qHTS for compounds that reverse cellular toxicity of Amyloid beta (A-beta) peptide in yeast: LOPAC Validation Assay (AID 720559);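 also: plate controls were DMSO for no effect and equimolar ferric chloride plus clioquinol rescue for full effect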
How it was run: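 Rescue of A-beta toxicity was scored as yeast growth by 600 nm absorbance after 48 hr at 30 C with compound. Normalization used DMSO (negative) and equimolar ferric chloride plus clioquinol (positive).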

[19] = qHTS for Activators of Parkin Expression: LOPAC Validation Assay (NLuc Reporter) (AID 720572)
How it was run: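 NLuc signal, read 10 min after reagent and following a prior FLuc read, is normalized to DMSO (0) and positive controls (100%). Cells: neuronal Parkin-promoter coincidence reporter line; compounds tested 7-point, 24 h, 37 C, 5% CO2.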

[20] = qHTS for Activators of Parkin Expression: LOPAC Validation Assay (FLuc Reporter) (AID 720573)
How it was run: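 FLuc signal from Parkin-promoter coincidence reporter neuronal cells, normalized to DMSO and positive control (100%). Cells (1,500/well) pre-incubated 24 h, then exposed to LOPAC compounds in 7-point dose response for 24 h at 37 C, 5% CO2.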

[21] = target: T1, Hexokinase-4 (Homo sapiens) + Glucokinase regulatory protein (Homo sapiens) (UniProt P35557+Q14397); assay: qHTS assay for inhibitors of recombinant human GCK-GKRP interaction: Diaphorase-coupled assay (AID 743205)
T1 sequence (P35557 whole entry, looked up): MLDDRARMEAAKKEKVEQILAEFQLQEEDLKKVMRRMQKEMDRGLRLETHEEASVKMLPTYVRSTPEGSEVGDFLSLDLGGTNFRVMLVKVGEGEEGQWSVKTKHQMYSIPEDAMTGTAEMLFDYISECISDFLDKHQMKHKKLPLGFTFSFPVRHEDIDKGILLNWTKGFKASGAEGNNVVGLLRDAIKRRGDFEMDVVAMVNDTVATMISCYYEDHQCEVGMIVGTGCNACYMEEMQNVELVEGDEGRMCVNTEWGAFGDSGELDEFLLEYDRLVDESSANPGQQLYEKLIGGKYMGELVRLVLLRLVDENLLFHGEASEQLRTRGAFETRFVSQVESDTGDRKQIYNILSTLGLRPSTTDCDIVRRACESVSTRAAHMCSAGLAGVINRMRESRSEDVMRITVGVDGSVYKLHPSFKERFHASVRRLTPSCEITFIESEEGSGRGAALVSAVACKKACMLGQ
T1 sequence (Q14397 whole entry, looked up): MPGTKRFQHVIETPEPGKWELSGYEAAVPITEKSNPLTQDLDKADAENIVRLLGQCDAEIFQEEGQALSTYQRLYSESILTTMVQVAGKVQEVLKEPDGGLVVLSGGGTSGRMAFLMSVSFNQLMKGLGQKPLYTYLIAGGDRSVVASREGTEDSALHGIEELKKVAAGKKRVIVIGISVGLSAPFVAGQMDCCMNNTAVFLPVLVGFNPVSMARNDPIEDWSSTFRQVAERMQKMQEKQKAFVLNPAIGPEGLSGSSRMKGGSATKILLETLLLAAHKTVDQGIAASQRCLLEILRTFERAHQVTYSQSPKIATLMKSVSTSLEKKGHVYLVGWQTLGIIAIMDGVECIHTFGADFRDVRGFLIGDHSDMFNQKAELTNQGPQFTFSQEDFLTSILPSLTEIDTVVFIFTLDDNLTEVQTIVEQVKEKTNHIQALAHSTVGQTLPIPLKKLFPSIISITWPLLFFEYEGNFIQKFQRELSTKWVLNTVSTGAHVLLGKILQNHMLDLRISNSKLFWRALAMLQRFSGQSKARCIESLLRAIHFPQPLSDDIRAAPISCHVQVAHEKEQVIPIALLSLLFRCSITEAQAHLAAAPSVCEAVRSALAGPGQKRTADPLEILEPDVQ
How it was run: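 A kinetic fluorescence read (Ex 525/Em 590 nm, every minute for 30 minutes) tracked resorufin from a G6PDH-diaphorase coupled GCK reaction. It contained 10 nM GST-GCK, 10 nM FLAG-GKRP, 5 mM glucose, 0.4 mM ATP in Hepes pH 7.6. Normalized to with/without-enzyme DMSO controls.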

[22] = target: T1, Hexokinase-4 (Homo sapiens) + Glucokinase regulatory protein (Homo sapiens); assay: qHTS assay for inhibitors of recombinant human GCK-GKRP interaction: ADP-Glo assay (AID 743206);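 also: plate controls were DMSO plus enzyme for no effect and no enzyme for full effect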
How it was run: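 Pin-transferred compounds meet a 15 nM GST-GCK/15 nM FLAG-GKRP/2 uM S6P mix (dispense concentrations). ATP is then added to 0.4 mM final with 5 mM glucose, and the reaction runs 60 min at room temperature. ADP is quantified luminescently.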

[23] = target: T1, Hexokinase-4 (Homo sapiens) + Glucokinase regulatory protein (Homo sapiens); assay: qHTS assay for inhibitors of recombinant human GCK-GKRP interaction: HTRF assay (AID 743207);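 also: 0% = DMSO with GCK present and -100% = DMSO wells lacking GCK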
How it was run: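 After 60 min equilibration at room temperature with anti-FLAG XL665 and anti-GST antibodies, FRET ratio (665/615 nm, excitation 320 nm) was read. Proteins: GST-GCK and FLAG-GKRP, each 5 nM, plus 2 uM S6P, pH 7.1 buffer; GCK-free wells define minimum signal.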

[24] = qHTS Assay for Identifying Gametocytocidal Compounds (AID 743244);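 also: % is scaled to controls: 0 for no effect and ±100 for the full control effect; actives lower the fluorescent signal which means gametocytes are killed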; conditions: P. falciparum 3D7 stage III-V gametocytes, alamarBlue, 72 h; max response: active compounds read low
How it was run: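 Compounds are pinned into medium, gametocytes (stage III–V, 3D7, 20,000 cells/well) added, and plates held 72 h at 37 °C in 5% CO2. AlamarBlue follows for 24 h before fluorescence reading.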

[25] = Natriuretic polypeptide receptor (hNpr1) antagonism - Pilot counterscreen GloSensor control cell line (AID 1347045; calls by dose curve; also: series mostly up to about 38 µM; % is scaled to controls: 0 for no effect and ±100 for the full control effect)
How it was run: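 Cells were first seeded and incubated overnight at 37C, then loaded with 2% GloSensor substrate for 2 h. Compounds were added for 30 min at room temperature, followed by a baseline read, 50 uM SNP and a final read after 20 min.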

[26] = target: Atrial natriuretic peptide receptor 1 (Homo sapiens) (UniProt P16066); assay: Natriuretic polypeptide receptor (hNpr1) antagonism - Pilot screen (AID 1347049; calls by dose curve)
Chain of Atrial natriuretic peptide receptor 1 (Homo sapiens) (P16066 whole entry, looked up): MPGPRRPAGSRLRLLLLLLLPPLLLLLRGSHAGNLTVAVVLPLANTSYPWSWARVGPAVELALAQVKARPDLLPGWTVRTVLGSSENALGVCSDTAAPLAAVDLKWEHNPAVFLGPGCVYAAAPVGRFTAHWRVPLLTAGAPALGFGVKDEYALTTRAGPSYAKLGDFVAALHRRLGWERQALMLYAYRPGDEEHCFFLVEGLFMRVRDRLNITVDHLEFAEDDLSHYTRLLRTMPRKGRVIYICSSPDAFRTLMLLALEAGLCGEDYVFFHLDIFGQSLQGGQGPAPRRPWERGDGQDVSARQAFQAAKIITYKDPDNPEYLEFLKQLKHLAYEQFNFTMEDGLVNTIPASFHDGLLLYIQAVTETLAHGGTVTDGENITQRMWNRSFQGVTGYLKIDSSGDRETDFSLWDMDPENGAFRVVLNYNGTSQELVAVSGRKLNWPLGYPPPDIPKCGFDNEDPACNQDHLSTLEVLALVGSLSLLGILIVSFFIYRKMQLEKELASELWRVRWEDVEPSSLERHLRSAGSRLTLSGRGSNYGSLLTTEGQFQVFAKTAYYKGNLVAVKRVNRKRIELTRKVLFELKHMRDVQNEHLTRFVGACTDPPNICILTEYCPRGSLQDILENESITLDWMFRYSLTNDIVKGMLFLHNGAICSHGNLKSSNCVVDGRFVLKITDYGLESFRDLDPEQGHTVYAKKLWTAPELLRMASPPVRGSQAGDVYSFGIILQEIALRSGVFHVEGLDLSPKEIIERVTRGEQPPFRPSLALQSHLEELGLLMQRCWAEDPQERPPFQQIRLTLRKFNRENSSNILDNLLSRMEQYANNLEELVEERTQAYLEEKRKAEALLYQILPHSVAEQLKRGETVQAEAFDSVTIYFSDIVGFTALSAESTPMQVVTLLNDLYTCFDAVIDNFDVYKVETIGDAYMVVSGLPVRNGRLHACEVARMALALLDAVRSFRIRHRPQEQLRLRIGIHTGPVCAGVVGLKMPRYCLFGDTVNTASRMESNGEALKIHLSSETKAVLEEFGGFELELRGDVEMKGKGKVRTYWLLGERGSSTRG
How it was run: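 cGMP-sensor HEK293/hNpr1 cells, 1500/well, plated overnight at 37C. 2% GloSensor reagent, 2 h RT. Compound (23 nL pin transfer) 30 min RT, baseline luminescence pre-read. 0.1 nM hNppA, 20 min RT, post-read.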

[27] = target: Atrial natriuretic peptide receptor 2 (Homo sapiens) (UniProt P20594); assay: Natriuretic polypeptide receptor (hNpr2) antagonism - Pilot subtype selectivity assay (AID 1347050; calls by dose curve; also: % is scaled to controls: 0 for no effect and ±100 for the full control effect)
Chain of Atrial natriuretic peptide receptor 2 (Homo sapiens) (P20594 whole entry, looked up): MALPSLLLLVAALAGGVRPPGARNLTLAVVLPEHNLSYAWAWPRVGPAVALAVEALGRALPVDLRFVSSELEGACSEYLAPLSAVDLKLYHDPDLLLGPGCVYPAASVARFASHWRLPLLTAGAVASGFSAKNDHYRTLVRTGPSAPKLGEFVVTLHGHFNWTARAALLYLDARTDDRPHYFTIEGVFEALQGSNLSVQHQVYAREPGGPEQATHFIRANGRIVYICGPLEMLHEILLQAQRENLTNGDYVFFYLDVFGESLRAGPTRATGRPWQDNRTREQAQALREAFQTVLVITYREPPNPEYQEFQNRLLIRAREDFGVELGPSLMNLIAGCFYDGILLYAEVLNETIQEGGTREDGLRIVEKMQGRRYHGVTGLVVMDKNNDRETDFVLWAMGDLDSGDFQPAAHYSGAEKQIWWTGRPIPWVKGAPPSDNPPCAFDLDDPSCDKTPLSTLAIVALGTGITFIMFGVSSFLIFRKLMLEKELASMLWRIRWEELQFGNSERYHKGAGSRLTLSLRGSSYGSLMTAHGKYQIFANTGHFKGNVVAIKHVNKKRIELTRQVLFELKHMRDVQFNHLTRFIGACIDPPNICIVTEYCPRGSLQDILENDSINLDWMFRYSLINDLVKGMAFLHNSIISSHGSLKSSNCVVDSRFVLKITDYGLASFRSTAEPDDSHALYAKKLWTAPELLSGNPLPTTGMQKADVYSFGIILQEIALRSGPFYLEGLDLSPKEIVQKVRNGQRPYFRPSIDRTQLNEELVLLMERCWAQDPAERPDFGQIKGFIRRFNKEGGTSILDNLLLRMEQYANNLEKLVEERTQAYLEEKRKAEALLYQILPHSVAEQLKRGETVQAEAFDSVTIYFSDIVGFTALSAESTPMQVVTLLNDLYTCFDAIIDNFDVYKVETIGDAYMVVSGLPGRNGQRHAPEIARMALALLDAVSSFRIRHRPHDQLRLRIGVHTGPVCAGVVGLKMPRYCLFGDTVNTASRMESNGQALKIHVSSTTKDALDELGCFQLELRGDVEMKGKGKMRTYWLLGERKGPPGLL
How it was run: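 Luminescence from a genetically encoded cGMP luciferase biosensor in hNpr2-expressing HEK293 cells is read before and 20 min after adding 1 nM hNppC. Test compounds, in interplate 1:5 titrations, are added 30-50 min ahead of the agonist.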

[28] = target: Parathyroid hormone/parathyroid hormone-related peptide receptor (Homo sapiens) (UniProt Q03431); assay: qHTS for PTHR1 Agonists: Optimization Screen against the NCGC LOPAC library (AID 1347079);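 also: GloSensor cAMP luminescence in HEK-293 GP2 cells expressing human PTHR1 with IBMX; 0% is about no effect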
Chain of Parathyroid hormone/parathyroid hormone-related peptide receptor (Homo sapiens) (Q03431 whole entry, looked up): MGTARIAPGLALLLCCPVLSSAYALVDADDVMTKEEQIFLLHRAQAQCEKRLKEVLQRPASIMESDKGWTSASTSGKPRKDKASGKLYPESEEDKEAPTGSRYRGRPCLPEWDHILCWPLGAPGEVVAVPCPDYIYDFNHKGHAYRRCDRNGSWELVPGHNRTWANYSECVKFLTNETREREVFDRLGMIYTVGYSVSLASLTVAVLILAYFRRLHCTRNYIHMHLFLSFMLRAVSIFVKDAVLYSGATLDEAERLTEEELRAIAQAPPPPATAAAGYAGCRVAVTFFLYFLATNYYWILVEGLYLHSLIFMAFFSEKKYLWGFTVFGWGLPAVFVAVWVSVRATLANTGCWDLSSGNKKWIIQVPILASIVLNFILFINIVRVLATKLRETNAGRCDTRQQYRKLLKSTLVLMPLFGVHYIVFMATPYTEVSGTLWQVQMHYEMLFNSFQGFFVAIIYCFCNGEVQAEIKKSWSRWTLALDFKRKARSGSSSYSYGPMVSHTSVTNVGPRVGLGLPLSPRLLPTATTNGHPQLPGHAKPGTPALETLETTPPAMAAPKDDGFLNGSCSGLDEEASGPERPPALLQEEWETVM
How it was run: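 HEK-293 GP2 cells, PTHR1 + GloSensor cAMP; 3000 cells/well, o/n. Luciferin + IBMX 0.5mM each (stock), 1 hr 37C. Cpd titration, 1 hr 37C. Lum after 15 min RT. Ctrl M-PTH(1-15) top 10uM.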

[29] = qHTS for Inhibitors of the Functional Ribonucleoprotein Complex (vRNP) of Lassa (LASV) Arenavirus: LASV Primary Screen - GLuc reporter signal (AID 1347082; calls by dose curve; tested in HEK293 reporter line; also: series mostly up to about 57 µM; % is scaled to controls: 0 for no effect and ±100 for the full control effect; nearly all actives have a fitted effect of over 60% in size)
[30] = qHTS for Inhibitors of the Functional Ribonucleoprotein Complex (vRNP) of Lassa (LASV) Arenavirus: Viability assay - alamar blue signal for LASV Primary Screen (AID 1347083; calls by dose curve; tested in HEK293 reporter line; also: series mostly up to about 57 µM; % is scaled to controls: 0 for no effect and ±100 for the full control effect; nearly all actives have a fitted effect of over 80% in size)
[31] = qHTS for Inhibitors of the Functional Ribonucleoprotein Complex (vRNP) of Lymphocytic Choriomeningitis Arenaviruses (LCMV): Viability assay - alamar blue signal for LCMV Primary Screen (AID 1347085; calls by dose curve; tested in HEK293 reporter line; also: series mostly up to about 57 µM; % is scaled to controls: 0 for no effect and ±100 for the full control effect; nearly all actives have a fitted effect of over 80% in size)
[32] = target: Lysine-specific demethylase 5B (Homo sapiens) (UniProt Q9UGL1); assay: Optimization screen for KDM5B Histone Demethylases FDH coupled qHTS against the LOPAC library (AID 1347166); also: 0% is about no effect
How it was run: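 KDM5BDeltaAP (200nM final) in 50mM HEPES pH 7.5, 0.01% Tween-20 was preincubated with compound for 10 min at room temperature. A substrate mix of 12.5uM H3K4Me3, 25uM a-ketoglutarate, ascorbate, Fe2+, NAD+ and formaldehyde dehydrogenase was then added. NADH fluorescence (340/450 nm) was read initially and after 30 min.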

[33] = Validation qHTS assay for inhibitors of Activation Induced Cytidine Deaminase (AID): UDG Counterscreen signal (AID 1347427); also: 0% is about no effect
How it was run: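 Fluorescence at 560 nm excitation, 665 nm emission reports UDG signal after 250 mM NaOH (2x) addition and 30 min. Enzymes (AID 1 uM, UDG 2 U/mL, at 4/3x) preincubated 10 min with compound, then 4 h with 4x 250 nM DJC20/DJC23 substrate at room temperature.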

[34] = target: Single-stranded DNA cytosine deaminase (Homo sapiens) (UniProt Q9GZX7); assay: Validation qHTS assay for inhibitors of Activation Induced Cytidine Deaminase (AID): AID signal (AID 1347429); also: % is scaled to controls: 0 for no effect and ±100 for the full control effect
How it was run: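 Steps: dispense AID with UDG; pin-transfer compound up to 114 uM final; add DJC20/DJC23 substrate and hold 4 hr at room temperature; add NaOH, hold 30 min; read FRET signal (540/590 nm).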

[35] = Primary qHTS for inhibitors of La Crosse Virus (LACV) - induced cell death in SH-SY5Y cells (AID 1508616);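 also: top concentration of the series differs between compounds; 0% = infected DMSO wells and 100% = uninfected DMSO wells; higher means more rescue of cells from virus-induced death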
How it was run: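 SH-SY5Y, 6000 cells/well; cpd via pin tool in DMSO; LACV 0.01 MOI; 6 d 37C 5% CO2; ATPLite, 5 min RT; luminescence normalized to ±virus DMSO controls.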

O=[N+]([O-])c1ccc(O[C@@H]2O[C@H](CO)[C@@H](O)[C@H](O)[C@H]2F)c([N+](=O)[O-])c1
inactive: outcome [1] | outcome [2] | Potency [3] | Potency [4] | Potency [5] | outcome [6] | outcome [7] | Potency [8] | outcome [9] | Potency [10] | Potency [11] | outcome [12] | outcome [13] | outcome [14] | outcome [15] | outcome [16] | Potency [17] | outcome [18] | outcome [19] | outcome [20] | outcome [21] | outcome [22] | outcome [23] | max response [24] 12.9% | outcome [25] | outcome [26] | outcome [27] | outcome [28] | Potency [29] | Potency [30] | Potency [31] | outcome [32] | outcome [33] | outcome [34] | outcome [35]

Reference: PubChem BioAssay (NCATS)
